These results are taken from PubChem BioAssay (Tox21).

Several values for one entry are separate records, joined by “and”; a condition that tells them apart may be missing. Identical values can stand only once. Results filed as inconclusive are left out. Activity calls are given as the source filed them. Unless noted, calls come from the whole dose curve; as a rule, active = well fitted curve in the direction sought with a large enough effect in the repeat runs; inconclusive = weak or mixed curves; inactive = no such curve, though single readings can be large; an effect the other way counts as inactive or inconclusive.

The target in assay [1] is Luciferin 4-monooxygenase (Photinus pyralis) (UniProt P08659). The experiment in a line: qHTS assay to identify small molecule inhibitors of firefly luciferase (AID 1224835). Note: series mostly up to about 120 µM; nearly all actives have a fitted effect of over 25% in size. In short, it runs like this: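 Biochemical qHTS: compounds run as interplate titrations against purified firefly enzyme, with D-luciferin and ATP each at its KM concentration. Light output recorded by CCD imaging.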

Assay [2] in a line: qHTS assay to identify small molecule agonists of the constitutive androstane receptor (CAR) signaling pathway - cell viability counter screen (AID 1224836). Note: nearly all actives have a fitted effect of over 45% in size. Note: potency is the fitted concentration of half-maximal effect. In short, it runs like this:
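Double-stable HepG2 hepatoma cells (hCAR plus CYP2B6-2.2kb) are treated for 23 h at 37 C with test compounds in 15-point concentration series. PK11195 at 0.75 uM final is co-added. Cell viability is quantified by CellTiter-Fluor.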
A general note: In qHTS, concentration-response curves come from the screen itself.

The nature of assay [3]: qHTS assay to identify small molecule antagonists of the constitutive androstane receptor (CAR) signaling pathway - cell viability counter screen (AID 1224837). Note: nearly all actives have a fitted effect of over 45% in size. Note: potency is the fitted concentration of half-maximal effect. An outline of the steps:
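In quantitative HTS format, compounds at 15 concentrations were applied to HepG2 cells double-transfected with hCAR and CYP2B6-2.2kb under 50 nM CITCO stimulation; live-cell protease activity was read after 23 hr via CellTiter-Fluor.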

In assay [4] the target is Nuclear receptor subfamily 1 group I member 3 (Homo sapiens) (UniProt Q14994). The experiment in a line: qHTS assay to identify small molecule antagonists of the constitutive androstane receptor (CAR) signaling pathway (AID 1224838). Note: nearly all actives have a fitted effect of over 40% in size. An outline of the steps: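 CITCO-stimulated (50 nM final) HepG2 cells stably transfected with hCAR and CYP2B6-2.2kb luciferase were exposed to compounds at 15 concentrations for 24 h at 37 C/5% CO2. A luciferase reagent was added and luminescence recorded after 30 min.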

For assay [5] the target is unchanged. The experiment in a line: qHTS assay to identify small molecule agonists of the constitutive androstane receptor (CAR) signaling pathway (AID 1224839).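 For activation: HepG2 cells stably carrying human CAR and a CYP2B6 luciferase reporter; series mostly up to about 92 µM.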 Note: nearly all actives have a fitted effect of over 15% in size. Note: potency is the fitted concentration of half-maximal effect. In short, it runs like this:
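Readout: firefly luciferase luminescence via ONE-Glo. System: HepG2 double-stable for hCAR and CYP2B6-2.2kb. Conditions: 15-point compound titration, PK11195 at 0.75 uM final, 24 h incubation.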

The nature of assay [6]: qHTS assay to identify small molecule antagonists of the estrogen related receptor signaling pathway with the pleiotropic PPARgamma coactivator (PGC) from Tox21 10K library - cell viability counter screen (AID 1224840; active = well fitted cell-killing curve with a large enough effect in the repeat runs, not every such curve was filed as active; note: nearly all actives have a fitted effect of over 40% in size; note: potency is the fitted concentration of half-maximal effect). In short, it runs like this:
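Viability counter screen, PGC/ERR cells: 17.5 h compound exposure at 37 C, CellTiter-Fluor fluorescence endpoint.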

The nature of assay [7]: qHTS assay to identify small molecule agonists of the estrogen related receptor signaling pathway with the pleiotropic PPARgamma coactivator (PGC) from Tox21 10K library (AID 1224842). Note: nearly all actives have a fitted effect of over 15% in size. In short, it runs like this:
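PGC/ERR reporter cell line, 2,000 cells per well, incubated 6 h at 37 C before 23 nL compound in DMSO was added. After 18 h at 37 C, One-Glo luminescence read following 30 min at room temperature.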

Assay [8] addresses Thyrotropin receptor (Homo sapiens) (UniProt P16473). The experiment in a line: qHTS assay to identify small molecule agonists of the thyroid stimulating hormone receptor (TSHR) signaling pathway (AID 1224843; calls by dose curve; note: nearly all actives have a fitted effect of over 45% in size). An outline of the steps:
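Agonist-mode screen: TSHR HEK293 cells received test chemicals for half an hour at room temperature, then HTRF cAMP detection reagents for one hour prior to fluorescence measurement. Each chemical ran as a 15-concentration series, triplicated.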

Assay [9] in a line: qHTS assay to identify small molecule agonists of the hypoxia (HIF-1) signaling pathway - cell viability counter screen (AID 1224844; calls by dose curve; note: nearly all actives have a fitted effect of over 50% in size; note: potency is the fitted concentration of half-maximal effect). In short, it runs like this: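 Same wells as the HIF-1 reporter screen; ME-180 cells carrying HRE-bla, 17 hr treatment at 37C; CellTiter-Glo luminescence read after 30 min at room temperature.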
Assay [10] is described as follows: qHTS assay to identify small molecule antagonists of the estrogen related receptor (ERR) signaling pathway from Tox21 library (AID 1224848). Note: potency is the fitted concentration of half-maximal effect; nearly all actives have a fitted effect of over 50% in size. In short, it runs like this:
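Quantitative high-throughput format: ERR reporter cells (2,000/well) pre-incubated 6 h, treated 18 h at 37 C with compounds in DMSO alongside positive and negative controls, then read by ONE-Glo luminescence.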

Assay [11] is described as follows: qHTS RealTime-Glo MT Cell Viability Assay in HepG2 cells - 24 hour (AID 1224867). Note: nearly all actives have a fitted effect of over 50% in size. Note: potency is the fitted concentration of half-maximal effect. An outline of the steps:
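HepG2 cells were seeded at 600 cells/well together with NanoLuc luciferase and a cell-permeant prosubstrate, preincubated 5 h at 37 C/5% CO2, then pin-dosed with compounds in DMSO. Nonlytic luminescence from viable cells was read at each time point.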

Assay [12] is described as follows: qHTS RealTime-Glo MT Cell Viability Assay in HEK293 cells - 32 hour (AID 1224868). Note: potency is the fitted concentration of half-maximal effect; nearly all actives have a fitted effect of over 50% in size. In short, it runs like this: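 HEK293 cells were seeded at 600 cells/well together with NanoLuc luciferase and cell-permeant prosubstrate, preincubated 5 h at 37 C/5% CO2, then given compound in DMSO by pintool. Luminescence from viable-cell prosubstrate reduction was read repeatedly over 40 h.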

A short description of assay [13]: A CellTox Green Cytotoxicity Assay to monitor cytotoxicity in HEK293 cells - 0 hour (AID 1224869). Note: nearly all actives have a fitted effect of over 50% in size. In short, it runs like this: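 Homogeneous no-lysis format: HEK293 cell suspension mixed with CellTox Green reagent, seeded, incubated 5 h at 37 C/5% CO2, then dosed by pintool with compound in DMSO.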
Assay [14] is described as follows: qHTS RealTime-Glo MT Cell Viability Assay in HepG2 cells - 40 hour (AID 1224870). Note: nearly all actives have a fitted effect of over 50% in size. Note: potency is the fitted concentration of half-maximal effect. An outline of the steps:
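HepG2 cells (600/well) mixed with RealTime-Glo MT reagent, settled 5 h at 37 C/5% CO2 before compound addition. Nonlytic NanoLuc luminescence from viable-cell prosubstrate reduction read repeatedly during 40 h treatment at 37 C.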

The nature of assay [15]: qHTS assay to identify small molecule antagonists of the estrogen related receptor (ERR) signaling pathway from Tox21 library - cell viability counter screen (AID 1224834). Note: potency is the fitted concentration of half-maximal effect; nearly all actives have a fitted effect of over 30% in size. An outline of the steps:
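In this quantitative HTS format, ERR cells receive compounds in DMSO and are incubated for 17.5 h at 37 C. Live-cell protease activity is then detected with CellTiter-Fluor.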

A short description of assay [16]: qHTS assay to identify small molecule agonists of H2AX (AID 1224845; active = well fitted activation curve with a large enough effect in the signal ratio in the repeat runs, not every such curve was filed as active; the % refers to the signal ratio; note: potency is the fitted concentration of half-maximal effect). An outline of the steps:
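Wild-type CHO-K1 cells, plated overnight, exposed 3hr at 37C to 15 concentrations (0.76% DMSO final). Lysed, then HTRF anti-pH2AX (S139) cryptate and anti-H2AX-d2 antibodies, 24 hr room temperature; 665/620 nm emission read.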

The nature of assay [17]: qHTS assay to identify small molecule agonists of H2AX - cell viability counter screen (AID 1224847; calls by dose curve; note: nearly all actives have a fitted effect of over 30% in size; note: potency is the fitted concentration of half-maximal effect). In short, it runs like this:
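For this counter screen, overnight-attached CHO-K1 cells received test compounds (15 concentrations, 0.76% DMSO final); 3 hr later at 37C, CellTiter-Glo reagent was added and luminescence recorded after 30 min at room temperature.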

Assay [18] is described as follows: qHTS assay to identify small molecule antagonists of the estrogen related receptor signaling pathway with the pleiotropic PPARgamma coactivator (PGC) from Tox21 10K library (AID 1224841; call rule not given here). In short, it runs like this: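 In the PGC/ERR line, DMSO solutions of test chemicals are pin-delivered to 2,000 cells/well six hours after dispensing. Following eighteen hours' incubation, One-Glo reagent is added and luminescence recorded.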

A short description of assay [19]: qHTS assay to identify small molecule agonists of the hypoxia (HIF-1) signaling pathway (AID 1224846; active = well fitted activation curve with a large enough effect in the signal ratio in the repeat runs, not every such curve was filed as active; the % refers to the signal ratio). In short, it runs like this: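 In ME-180 cells bearing an HRE-bla construct, 17 h treatment with DMSO-dissolved compounds at 37C was followed by CCF4-AM loading to quantify reporter induction.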

Sequence of Nuclear receptor subfamily 1 group I member 3 (Homo sapiens) (Q14994 whole entry, looked up): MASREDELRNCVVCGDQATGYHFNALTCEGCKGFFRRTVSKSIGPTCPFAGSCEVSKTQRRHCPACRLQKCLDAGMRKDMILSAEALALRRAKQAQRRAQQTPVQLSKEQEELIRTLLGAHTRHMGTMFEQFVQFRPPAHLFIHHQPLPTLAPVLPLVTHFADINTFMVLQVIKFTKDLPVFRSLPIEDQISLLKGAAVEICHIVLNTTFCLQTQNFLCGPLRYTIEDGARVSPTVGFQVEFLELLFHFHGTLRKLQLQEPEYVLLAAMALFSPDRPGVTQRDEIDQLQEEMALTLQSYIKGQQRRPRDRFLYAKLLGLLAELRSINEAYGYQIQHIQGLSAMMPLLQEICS
Sequence of Thyrotropin receptor (Homo sapiens) (P16473 whole entry, looked up): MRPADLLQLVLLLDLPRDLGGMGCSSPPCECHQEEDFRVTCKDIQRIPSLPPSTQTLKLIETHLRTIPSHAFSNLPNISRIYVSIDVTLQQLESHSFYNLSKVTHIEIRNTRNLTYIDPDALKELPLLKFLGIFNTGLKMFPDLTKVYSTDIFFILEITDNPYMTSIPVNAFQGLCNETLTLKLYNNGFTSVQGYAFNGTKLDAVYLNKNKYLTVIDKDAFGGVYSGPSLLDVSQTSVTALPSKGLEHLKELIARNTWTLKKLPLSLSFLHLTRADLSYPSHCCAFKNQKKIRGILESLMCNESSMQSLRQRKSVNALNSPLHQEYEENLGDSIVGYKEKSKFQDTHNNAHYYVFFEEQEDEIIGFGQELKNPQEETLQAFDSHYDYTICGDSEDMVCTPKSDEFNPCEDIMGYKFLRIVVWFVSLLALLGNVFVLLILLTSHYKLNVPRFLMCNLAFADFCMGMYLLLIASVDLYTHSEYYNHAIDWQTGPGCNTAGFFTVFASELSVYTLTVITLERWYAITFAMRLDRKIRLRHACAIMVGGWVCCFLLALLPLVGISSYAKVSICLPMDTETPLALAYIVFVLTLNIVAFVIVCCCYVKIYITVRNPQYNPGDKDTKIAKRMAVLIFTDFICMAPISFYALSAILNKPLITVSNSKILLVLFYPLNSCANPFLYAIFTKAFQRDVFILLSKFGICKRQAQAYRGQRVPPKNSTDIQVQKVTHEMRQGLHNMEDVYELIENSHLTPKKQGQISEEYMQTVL
Sequence of Luciferin 4-monooxygenase (Photinus pyralis) (P08659 whole entry, looked up): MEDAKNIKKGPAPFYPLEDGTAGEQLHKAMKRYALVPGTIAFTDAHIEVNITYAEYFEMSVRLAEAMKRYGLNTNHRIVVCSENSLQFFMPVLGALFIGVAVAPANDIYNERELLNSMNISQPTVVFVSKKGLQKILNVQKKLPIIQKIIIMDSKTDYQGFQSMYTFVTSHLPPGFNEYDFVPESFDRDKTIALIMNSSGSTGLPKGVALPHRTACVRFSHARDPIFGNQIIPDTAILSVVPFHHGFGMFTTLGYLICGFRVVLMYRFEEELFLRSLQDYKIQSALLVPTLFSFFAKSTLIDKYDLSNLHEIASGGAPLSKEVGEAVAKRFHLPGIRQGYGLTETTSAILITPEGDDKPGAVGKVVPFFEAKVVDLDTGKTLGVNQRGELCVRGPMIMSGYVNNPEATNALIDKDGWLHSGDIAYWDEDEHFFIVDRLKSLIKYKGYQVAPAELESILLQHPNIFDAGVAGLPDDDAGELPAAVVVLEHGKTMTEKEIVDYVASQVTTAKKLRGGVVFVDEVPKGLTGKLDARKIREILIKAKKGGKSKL

For `CC(C)(O)c1cnn2c(-c3ccc(F)c(-c4c(F)cccc4C#N)c3)cnc2n1`, the Potency result in [1], in [2], in assay [3], in [4], in assay [5] and in assay [6] was “inactive” throughout. Further, the Potency result in [7], in assay [8], in assay [11], in [13] and in assay [14] was “inactive” throughout. Further, the Potency in assay [9] was 54.9 µM (active); in [10], 27.3 µM (active); in assay [12], 5.49 µM (active).

For the compound `O=c1[nH]c2ccccc2n1CCCN1CCC(n2c(=O)[nH]c3cc(Cl)ccc32)CC1`, the Potency in assay [15] is 29.8 µM (active); in assay [12], 10.7 µM (active). Besides, the Potency entry in assay [4], in assay [5], in assay [8], in assay [11], in assay [13] and in assay [14] was “inactive” throughout.

Regarding `O=[N+]([O-])O.O=[N+]([O-])O.[Cd]`, the Potency in assay [15] is 9.69 µM (active); in assay [2] it was 7.7 µM (active); in assay [3], 6.11 µM (active); in [6], 3.06 µM (active); in [12], 49 µM (active). Also, the Potency entry in assay [13] and in assay [14] was “inactive” throughout.

On to `CCCCCCCCc1ccc(O)cc1`, for which the Potency is 61.5 µM (active) in assay [15]; 69 µM (active) in assay [2]; 48.9 µM (active) in assay [5]; 36 µM (active) in assay [16]; 25.5 µM (active) in assay [17]; 5.53 µM (active) in assay [12]. Moreover, the Potency entry in assay [4] and in assay [8] was “inactive” in each case.

In the case of `CC(=O)[O-].CC(=O)[O-].O.O.[Cd+2]`, the Potency was 26.9 µM (active) in assay [15]; 5.37 µM (active) in [2]; 6.76 µM (active) in assay [3]; 12 µM (active) in [6]; 34.2 µM (active) in assay [9]; 62.7 µM (active) in [16]. Moreover, the Potency result in assay [13] and in assay [14] was “inactive” throughout.

`O=[N+]([O-])c1ccc(Oc2ccc(C(F)(F)F)cc2[N+](=O)[O-])cc1`: the Potency result in assay [1], in assay [2], in [3], in assay [4], in [6] and in assay [18] was “inactive” throughout. Moreover, the Potency entry in [7], in assay [8], in assay [9], in assay [16], in [17] and in assay [11] was “inactive” in each case. Also, the Potency result in [13] and in [14] was “inactive” in each case. For the same compound, in assay [19], the outcome was inactive.

In the case of `CC(=O)[O-].CC(=O)[O-].[Hg+2]`, the Potency in assay [15] is 3.86 µM (active); in [2], 7.7 µM (active); in [3], 4.86 µM (active); in [6], 2.73 µM (active); in assay [9], 3.47 µM (active); in assay [17], 6.35 µM (active). Also, the Potency is 2.19 µM (active) in [11] and 2.45 µM (active) in [14]. In addition, the Potency entry in [13] is “inactive”.

Take `[Cd+2].[Cl-].[Cl-]`: the Potency in assay [15] is 24.5 µM (active) and 6.11 µM (active); in assay [2] it was 5.49 µM (active) and 9.69 µM (active); in assay [3], 4.36 µM (active) and 9.69 µM (active); in assay [6], 4.9 µM (active) and 2.73 µM (active); in assay [9], 55.4 µM (active); in assay [16], 50.9 µM (active) and 56.6 µM (active). Besides, the Potency result in assay [14] is “inactive”.
